Measured values from PubChem BioAssay (EPA / NIEHS).
Records with an inconclusive call do not appear. Activity calls are given as the source filed them. How the source made its calls, unless noted: active means hit-call score of the fitted dose curve at least 0.9, where 1 is the maximum; inconclusive means response in the unintended direction; inactive means score below 0.9.

Key:
[1] = target: Nucleoli Translocation, AR (gene 367) (UniProt P10275); assay: UPITT_HCI_U2OS_AR_TIF2_Nucleoli_Antagonist: University of Pittsburgh U2OS Androgen Receptor-Transcriptional Intermediary Factor 2 (AR-TIF2) Antagonism High Content Imaging Assay for Nucleoli Translocation (AID 2283997)
How it was run: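 Antagonism is read as loss of nucleolar AR-RFP signal relative to DHT, imaged in U2OS cells also carrying GFP-TIF2. Compounds screened at 20 uM final, 0.2% DMSO; primary actives retested in triplicate.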

[2] = target: Nucleoli Translocation, AR (gene 367) (UniProt P10275); assay: UPITT_HCI_U2OS_AR_TIF2_Nucleoli_Agonist: University of Pittsburgh U2OS Androgen Receptor-Transcriptional Intermediary Factor 2 (AR-TIF2) Agonism High Content Imaging Assay for Nucleoli Translocation (AID 2283998)
How it was run: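 Red-tagged human androgen receptor co-expressed with GFP-tagged TIF2 serves as the binding reporter. Primary testing used 20 uM final (0.2% DMSO); follow-up dose response covered 0.195 to 50 uM final (0.5% DMSO).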

[3] = target: Ratio of Nucleoli Translocation and Cytoplasm, AR (gene 367) (UniProt P10275); assay: UPITT_HCI_U2OS_AR_TIF2_Nucleoli_Cytoplasm_Ratio_Antagonist: University of Pittsburgh U2OS Androgen Receptor-Transcriptional Intermediary Factor 2 (AR-TIF2) Antagonism High Content Imaging Assay for Ratio of Nucleoli Translocation and Cytoplasm (AID 2283999);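 further: antagonists lower the DHT-driven ratio of nucleolar to cytoplasmic red signal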
How it was run: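 High-content imaging of red fluorescence ratio, nucleoli versus cytoplasm, in U2OS expressing AR-RFP and TIF2-GFP, fitted relative to DHT. Compounds tested once at 20 uM final, then 0.195 to 50 uM final in serial dilution.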

[4] = target: Ratio of Nucleoli Translocation and Cytoplasm, AR (gene 367) (UniProt P10275); assay: UPITT_HCI_U2OS_AR_TIF2_Nucleoli_Cytoplasm_Ratio_Agonist: University of Pittsburgh U2OS Androgen Receptor-Transcriptional Intermediary Factor 2 (AR-TIF2) Agonism High Content Imaging Assay for Ratio of Nucleoli Translocation and Cytoplasm (AID 2284000);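 further: hits raise the red nucleolar to cytoplasm ratio above vehicle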
How it was run: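 Compounds tested at 20 uM final in primary screen (0.2% DMSO) and 0.195-50 uM final in dose-response (0.5% DMSO). Imaging of human U2OS cells bearing RFP-AR and GFP-TIF2; endpoint is nucleoli/cytoplasm red signal ratio, positive direction relative to DMSO.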

[5] = CCTE_Simmons_MITO_basal_resp_rate: CCTE's HepG2 Seahorse XF Respirometric Screening Assay at Basal Respiratory State, Simmons Lab (AID 2284001; active means hit-call score of the fitted dose curve at least 0.9, where 1 is the maximum; inactive means score below 0.9); conditions: actives raise or lower the signal
How it was run: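 Basal-phase OCR in HepG2 cells, read at 6-min intervals across a 72-min run, with test compound injected at 125 nM–100 uM final (7 points). Fitted both directions against DMSO; three biological replicates per concentration.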

Nucleoli Translocation, AR (gene 367), sequence (P10275 whole entry, looked up): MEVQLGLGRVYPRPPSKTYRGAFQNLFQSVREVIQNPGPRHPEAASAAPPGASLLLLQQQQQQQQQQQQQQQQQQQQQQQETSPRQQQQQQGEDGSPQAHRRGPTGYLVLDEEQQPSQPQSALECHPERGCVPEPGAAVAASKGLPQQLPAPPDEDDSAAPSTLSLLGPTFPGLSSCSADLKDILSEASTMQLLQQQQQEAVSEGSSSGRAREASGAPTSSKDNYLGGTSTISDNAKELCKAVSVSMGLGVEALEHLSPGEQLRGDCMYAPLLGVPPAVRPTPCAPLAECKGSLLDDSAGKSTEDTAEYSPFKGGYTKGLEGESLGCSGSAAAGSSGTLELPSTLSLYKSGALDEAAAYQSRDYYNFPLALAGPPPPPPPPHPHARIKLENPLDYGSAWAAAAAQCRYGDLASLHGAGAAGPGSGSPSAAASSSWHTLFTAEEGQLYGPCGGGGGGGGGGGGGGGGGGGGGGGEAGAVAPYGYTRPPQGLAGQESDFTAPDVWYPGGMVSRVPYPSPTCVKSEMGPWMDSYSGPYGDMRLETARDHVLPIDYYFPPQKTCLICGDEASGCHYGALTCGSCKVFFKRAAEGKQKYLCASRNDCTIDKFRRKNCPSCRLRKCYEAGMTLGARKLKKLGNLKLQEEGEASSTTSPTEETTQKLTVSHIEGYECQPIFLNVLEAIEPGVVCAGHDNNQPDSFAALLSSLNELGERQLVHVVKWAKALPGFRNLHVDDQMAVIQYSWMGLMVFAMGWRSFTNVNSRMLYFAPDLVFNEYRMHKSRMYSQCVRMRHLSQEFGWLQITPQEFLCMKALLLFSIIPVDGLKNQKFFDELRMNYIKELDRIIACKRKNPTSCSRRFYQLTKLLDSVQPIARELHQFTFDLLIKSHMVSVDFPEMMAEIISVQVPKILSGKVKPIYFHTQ
Ratio of Nucleoli Translocation and Cytoplasm, AR (gene 367), sequence (P10275 whole entry, looked up): as above

SMILES | outcome [1] | outcome [2] | outcome [3] | outcome [4] | AC50 [5]
Cc1ccc2ccccc2c1C | inactive | inactive | inactive | inactive | 
ClC1(Cl)C2(Cl)C3(Cl)C4(Cl)C(Cl)(Cl)C5(Cl)C3(Cl)C1(Cl)C5(Cl)C24Cl (stereo not drawn) | inactive |  |  |  | 
C=C(C)C(=O)[O][Sn]([CH2]CCC)([CH2]CCC)[CH2]CCC |  |  |  |  | 6.57 µM (active)
COP(=O)(OC)OC | inactive | inactive | inactive |  | 
Cc1ccccc1C(=O)Nc1cccc(OC(C)C)c1 | inactive | inactive | inactive | inactive | 
